High-throughput results deposited in PubChem by several laboratories.
Rows were chosen to be rich in hits. Some 4.6% of all compounds tested hit in one or more screens of this group.
SKKanGAS inh = SKKanGAS growth inhibition; 1.3% of 300,000 active; inhibition, % at 7.5 µM; S. pyogenes SKKanGAS, kanamycin growth, BacTiter-Glo, 6 h; AID 1662;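 active = mean replicate score, as percent of positive control median, at least 50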;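 note: strain carries kanamycin resistance gene driven by streptokinase promoter and grows in 40 µg/ml kanamycin; loss of luminescence reflects streptokinase promoter inhibition or plain growth inhibition; 0% = median of DMSO wells and 100% = positive control at its reference dose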
NLRP3 yeast inh = NALP3 inhibition in yeast | Yeast reconstituted NLRP3/ASC/caspase-1, beta-gal luminescence, 24 h | inhibition, % at 10 µM | 0.39% of 330,000 active | AID 2825;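 active = inhibition of 50% or more; inactive = inhibition below 50%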;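 note: plate controls were induced DMSO wells for no effect and uninduced yeast grown without galactose for full effect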
tim23-1 inh = inhibits growth of tim23-1 mutant yeast; S. cerevisiae tim23-1 growth, BacTiter-Glo luminescence, 24 h; inhibition, % at 20 µM; 1.3% of 330,000 active; AID 463212;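 active = growth inhibition of the mutant yeast at or above 50%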;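 note: temperature-sensitive mutant grown at 25 °C; plate controls were DMSO-treated mutant yeast for no effect and medium wells lacking yeast for full effect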
TIM10 inh = growth inhibitors of TIM10 yeast strain; S. cerevisiae TIM10 strain growth, BacTiter-Glo luminescence, 24 h; inhibition, % at 10 µM; 1.4% of 330,000 active; AID 463195;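 active = inhibition of 40% or more at the single tested concentration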;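 note: wild-type TIM10 isogenic control strain grown at permissive 25 °C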
PfHsp90 yeast 2 = reduces growth (ATP signal) of yeast expressing P. falciparum Hsp90; 0.32% of 310,000 active; inhibition, % at 9.4 µM; S. cerevisiae expressing PfHsp90, BacTiter-Glo ATP, 48 h; yeast lacking PDR1 and PDR3 efflux regulators;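 active = every replicate shows inhibition above about 80%, whatever the replicate mean, limit read from the data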;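 note: 0% = DMSO neutral controls and 100% = 20 µM radicicol positive controls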
tim10-1 inh = tim10-1 yeast growth inhibition; S. cerevisiae tim10-1 ts strain growth, BacTiter-Glo, 24 h; inhibition, % at 20 µM; 2.2% of 330,000 active; AID 463190;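 active = inhibition of at least 40%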;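 note: mutant grown at 25 °C; 0% = DMSO wells with yeast and 100% = wells holding no yeast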
tim23-1 conf = tim23-1 yeast growth inhibition, confirmed. shares compounds with tim23-1 inh. S. cerevisiae tim23-1 growth, BacTiter-Glo luminescence, 24 h. inhibition, % at 20 µM. 83% of 4,400 active;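 active = inhibition above about 39% in either of two replicate wells at 20 µM, limit read from the data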;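 note: temperature-sensitive tim23-1 mutant grown at 25 °C; 0% = DMSO wells with yeast and 100% = medium wells without yeast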
* hit, by the source's call; ? = inconclusive; · = no result given.

SMILES	SKKanGAS inh	NLRP3 yeast inh	tim23-1 inh	TIM10 inh	PfHsp90 yeast 2	tim10-1 inh	tim23-1 conf
CCOC(=O)/C(=C\c1ccccc1)NC(=O)c1ccccc1	-8.0	-18.2	20.8	21.7	7.9	30.8	·
Cc1ccc(S(=O)(=O)N2CCOCC2)cc1NC(=O)COC(=O)Cc1ccccc1	·	3.0	-9.2	-12.5	24.0	-1.5	·
CC(NC(=O)Nc1ccc(F)cc1F)c1ccncc1 (stereo unspecified)	21.9	0.0	6.0	1.1	-3.9	10.8	·
CC(C)(C)NC(=O)C(=O)NNC(=O)COc1ccc(Br)cc1	1.8	5.0	0.6	-10.4	-27.5	-4.6	·
O=C(NC(=S)Nc1cccc(Cl)c1N1CCCCC1)c1cccs1	60.0*	18.7	52.7*	38.3	-10.8	32.1	-131.4
Cn1c(N=Nc2ccccc2)nc2ccccc21	47.3	23.3	32.1	26.2	12.5	15.4	·
COc1ccc(Br)cc1C(=O)Nc1cccc(C)c1	-0.3	28.1	3.7	-11.3	-0.1	4.3	·
O=C(N/N=C/c1cc(Br)cc(Br)c1O)c1cccc(N2CCCC2=O)c1	87.7*	42.4	50.8*	-5.4	-4.3	-7.1	55.7*
COc1ccc(CNC(=O)[C@@H](NC(=O)C2CCN(C(=O)[C@@H](N)Cc3ccccc3)CC2)C(C)C)cc1	-0.6	-2.1	3.0	-1.2	-10.7	-7.9	·
COc1cc(OC)cc(-c2sc3ccc(OC)cc3c2-c2ccc(OCCN3CCCCC3)cc2)c1	·	·	51.8*	6.3	24.5	14.2	26.0
CC(C)(C)c1ccc(NC(=O)c2ccsc2)cc1	21.6	41.1	55.7*	25.4	·	24.3	48.0*
COc1ccccc1C(=O)NC(=S)Nc1cccc2cc(O)ccc12	11.3	26.3	53.5*	18.8	0.0	33.1	46.0*
O=C(CCNC(=O)c1ccc(Cl)cc1)Nc1ccccc1N1CCCC1	45.9	22.0	22.9	4.7	-13.0	16.2	·
COC(=O)n1c(=S)oc2cc(Cl)ccc21	-0.5	10.9	77.6*	15.5	·	22.9	78.8*
Fc1ccccc1-c1nc(NCc2ccccc2)c2ccccc2n1	-0.7	11.1	50.3*	6.3	·	35.2	38.2
Cc1nn(C2CCS(=O)(=O)C2)c2nc(C3CC3)cc(C(=O)Nc3cccc(C#N)c3)c12 (stereo unspecified)	·	7.9	2.9	2.0	·	12.2	·
Oc1ccc(Cl)cc1C=Nc1ccc2c3c(cccc13)CC2	-1.7	30.6	62.8*	26.7	5.1	13.9	61.9*
CCOC(=O)c1sc(NC(=O)c2ccc(Br)o2)cc1C	-12.6	16.8	15.4	6.4	16.5	-12.8	·
C=CCNC(=S)NNC(=O)c1ccc(OCCC)cc1	0.8	2.9	-11.7	1.7	3.2	10.0	·
Cc1cc(C(=O)NNC(=S)NCc2ccco2)n(C)n1	-7.6	20.3	-0.3	4.0	-3.4	-4.9	·
CCOC(=O)C1CCN(S(=O)(=O)c2cccc3nonc23)CC1	0.0	16.8	14.5	6.6	-13.1	10.6	·
CCOC(=O)c1cnc(-n2nc(C)cc2C)nc1NC1CCCCC1	83.3*	28.0	53.8*	-5.6	70.6	-32.7	43.0*
CN(C)CCN(C(=O)c1ccc2ccccc2c1)c1nc2ccc(F)cc2s1	-4.9	1.5	27.3	8.5	3.0	27.9	·
C=CCOn1c(=O)c(-c2cc3ccccc3o2)[n+]([O-])c2ccccc21	8.4	20.0	27.8	18.4	7.0	18.6	·
CC(C)(C)CC(=O)NC(=S)Nc1ccccc1C(F)(F)F	2.2	20.8	50.9*	35.8	-5.3	33.6	39.3
SMILES	SKKanGAS inh	NLRP3 yeast inh	tim23-1 inh	TIM10 inh	PfHsp90 yeast 2	tim10-1 inh	tim23-1 conf
COc1ccc(N2CCN(C(=O)c3ccc(CS(=O)(=O)c4ccc(OC)cc4)o3)CC2)cc1	-3.8	-2.1	4.6	7.9	30.8	16.3	·
C/C(=N\Nc1nc(C)cc(-c2ccccc2)n1)c1cccc(N)c1	7.8	20.7	36.4	15.1	-7.8	20.4	·
CCNc1nnc(SCC(=O)NC2CCCCCC2)s1	·	14.4	24.6	9.9	·	15.1	·
CCOC(=S)SCC(=O)Nc1ncc(C)s1	1.2	3.8	29.0	9.1	-27.4	28.8	·
CCCCC1NC(=S)N(C2CCCCC2)C1=O (stereo unspecified)	2.6	-12.0	58.1*	33.3	-18.1	7.5	21.7
CC(=O)c1ccc(N2CCN(C(=O)c3ccc(Br)cc3)CC2)c(F)c1	13.2	39.1	57.1*	2.4	70.8	33.3	34.5
Cc1csc2c(N3CCN(C(=S)Nc4ccc(C(F)(F)F)cc4)CC3)ncnc12	35.3	22.4	54.9*	26.2	-4.6	24.9	46.5*
Cc1ccc(Sc2ccc(N)cc2C#N)cc1	5.1	28.9	58.1*	10.8	·	34.9	37.1
COc1ccccc1C(=O)Oc1ccc2ccc(=O)oc2c1	-2.3	11.3	68.9*	36.0	14.0	18.1	51.5*
O=C1C(NS(=O)(=O)c2cccs2)=C(N2CCN(Cc3ccccc3)CC2)C(=O)c2ccccc21	27.3	17.9	52.7*	22.0	13.7	24.0	32.1
COc1ccc(-n2c(=S)[nH]c3cc(C(=O)N4CCN(c5ccccc5)CC4)ccc3c2=O)cc1	24.1	11.1	-1.6	9.0	-27.4	-22.4	·
CC1CCCCC1NS(=O)(=O)c1ccc2c(c1)CC(=O)N2C (stereo unspecified)	0.3	14.7	8.3	10.5	7.1	3.3	·
O=C(N[C@@H]1c2ccccc2CC[C@@H]1OCc1ccccc1)c1ccc(-c2ccccc2)cc1	·	·	19.1	-28.2	-3.2	2.6	·
COc1ccc(C(C)(C)C)cc1NC(=O)CCCN1C(=O)NC(C)(C)C1=O	·	6.1	9.8	6.9	6.7	3.7	·
Cc1ccc(-n2ncc3c(SCC(N)=O)ncnc32)cc1C	-1.7	9.0	13.9	6.2	-20.5	0.3	·
COc1ccc(-c2c(C)nn(-c3ccccc3)c2N)cc1	5.8	20.6	16.4	8.1	·	17.7	·
Oc1c(Br)cc(Br)cc1CNc1cccc2cccnc12	88.5*	19.5	57.0*	25.7	27.0	27.0	62.2*
Cc1occc1C(=O)N/N=C/C(Br)=C/c1ccccc1	22.4	3.4	54.6*	17.4	16.8	24.3	75.4*
O=S(=O)(NC1CC2CCC1C2)c1ccc2c(c1)OCCO2 (stereo unspecified)	-0.6	27.9	-21.6	-27.1	20.8	-24.7	·
CC1CCCCN1C(=O)Nc1cccc(Cl)c1 (stereo unspecified)	-2.0	4.4	51.4*	17.3	·	16.4	48.0*
CCn1c2ccccc2c2cc(/C=C(/C#N)C(N)=S)ccc21	·	·	·	·	-34.1	·	·
O=C(N/N=C/c1cc(Br)cs1)c1c[nH]c2ccccc12	6.8	28.8	60.2*	12.3	14.2	14.0	71.3*
COc1ccc(C2CC(O)(c3ccccc3)Oc3c(C)ccc(C)c32)cc1 (stereo unspecified)	89.1*	16.5	52.6*	20.9	?	21.6	54.8*
O=C(NC(=S)Nc1ccccc1N1CCCC1)c1ccco1	-0.6	-48.8	41.0	34.9	-15.0	35.5	·
CC1CCCC(NS(=O)(=O)c2cc(Br)cnc2N)C1C (stereo unspecified)	-0.3	9.2	55.0*	28.4	-2.9	38.2	45.4*
